Article PMC4336329 (PLoS ONE, 2015)
Out of some 310,000 compounds screened, about 14,000 (4.5%) showed an effect of 50% or more. Effects have a minus sign here. Only a selection was taken, and strong results are over-represented in it overall.

Each compound was assayed against human ether-à-go-go-related gene (hERG) potassium channel (human, UniProt Q12809) (assay: primary screen, population patch clamp on CHO cells stably expressing hERG; higher = less effect of the substance).
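Note: peak tail current of the secondary pulse compared with the same well before compound.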

human ether-à-go-go-related gene (hERG) potassium channel, sequence (Q12809 whole entry, looked up): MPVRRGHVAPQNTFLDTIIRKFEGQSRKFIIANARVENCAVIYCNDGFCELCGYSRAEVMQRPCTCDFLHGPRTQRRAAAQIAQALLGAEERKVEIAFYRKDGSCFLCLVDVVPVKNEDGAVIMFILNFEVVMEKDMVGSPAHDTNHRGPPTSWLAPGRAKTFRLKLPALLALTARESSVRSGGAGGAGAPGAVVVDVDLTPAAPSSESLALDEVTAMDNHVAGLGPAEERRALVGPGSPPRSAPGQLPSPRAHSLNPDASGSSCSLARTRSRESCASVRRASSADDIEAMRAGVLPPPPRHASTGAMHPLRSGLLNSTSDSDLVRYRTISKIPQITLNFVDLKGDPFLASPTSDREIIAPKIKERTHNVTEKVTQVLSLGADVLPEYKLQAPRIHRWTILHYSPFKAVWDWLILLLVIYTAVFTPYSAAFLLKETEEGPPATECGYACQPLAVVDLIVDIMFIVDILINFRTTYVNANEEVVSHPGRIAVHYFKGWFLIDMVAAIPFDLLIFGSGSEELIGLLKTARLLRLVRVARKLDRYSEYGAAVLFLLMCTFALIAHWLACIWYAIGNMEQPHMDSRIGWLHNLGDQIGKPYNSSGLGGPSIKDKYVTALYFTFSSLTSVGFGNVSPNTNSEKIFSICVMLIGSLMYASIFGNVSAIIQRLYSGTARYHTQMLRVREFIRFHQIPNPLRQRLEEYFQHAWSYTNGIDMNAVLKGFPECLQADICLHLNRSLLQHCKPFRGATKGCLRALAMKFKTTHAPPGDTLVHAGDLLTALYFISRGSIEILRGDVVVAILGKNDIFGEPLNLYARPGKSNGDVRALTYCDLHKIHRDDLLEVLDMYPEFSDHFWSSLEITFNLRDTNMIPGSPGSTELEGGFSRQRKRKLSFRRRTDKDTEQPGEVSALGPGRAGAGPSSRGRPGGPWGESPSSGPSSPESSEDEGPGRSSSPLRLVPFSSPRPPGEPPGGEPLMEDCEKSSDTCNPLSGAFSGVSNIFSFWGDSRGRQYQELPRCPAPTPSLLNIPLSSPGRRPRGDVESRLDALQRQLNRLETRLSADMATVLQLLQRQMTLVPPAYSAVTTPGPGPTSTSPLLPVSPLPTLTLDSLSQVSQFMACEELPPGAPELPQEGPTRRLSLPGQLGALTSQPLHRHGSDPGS

Row | Structure (SMILES) | hERG current change (%, negative = inhibition) at 10uM
1 | CCCC[C@@H]1C[C@H]1[C@@H](NC(=O)c1cccs1)c1ccc(Cl)cc1 | -9.44%
2 | O=C(N/C(=C/c1ccccc1)C(=O)N1CCOCC1)c1ccc([N+](=O)[O-])cc1 | -64.2%
3 | O=C(Nc1nnc(C2CC2)o1)c1ccc(S(=O)(=O)N2CCCc3ccccc32)cc1 | -19.3%
4 | CCCn1c2c(c(O)c(C(=O)NCCCN(CC)CC)c1=O)CCCC2.Cl | -55%
5 | COc1ccc(CNc2nc(SCC(=O)NCc3ccco3)nc3ccccc23)cc1 | -68.9%
6 | COc1ccc(CN2CCC(Cc3ccccc3)CC2)cc1OC.O=C(O)C(=O)O | -70.3%
7 | COc1ccc(CCNC(=O)c2c(O)c3ccccc3[nH]c2=O)cc1 | 15.4%
8 | Cc1ccc(NC(=O)COC(=O)c2cccc(OC(F)F)c2)cc1S(=O)(=O)N1CCCCC1 | -21.1%
9 | CCN(CC(=O)Nc1ccc2c(c1)OCCO2)C(=O)/C=C/c1cccc(Br)c1 | -28.7%
10 | CCN(CC)CC#CCC(O)(c1ccccc1)C1CCCC1.Cl (stereo not drawn) | -11.7%
11 | CC(=O)N1CCC(N(CCN2CCOCC2)C(=S)Nc2c(C)cccc2C)CC1 | 8.51%
12 | O=C1Nc2ccccc2S/C1=C/Nc1cccc(Cl)c1 | -3.01%
13 | Cc1ccc(/C=N/NC(=O)CSc2nnc(-c3ccccc3)n2-c2ccc(Cl)cc2)o1 | -21.8%
14 | Cc1cc(C)cc(C(=O)N(CCc2ccccc2)C2CC3CCC(C2)N3C)c1.Cl (stereo not drawn) | -56.5%
15 | Brc1ccc(-c2c(-c3ccsc3)sc3ccccc23)cn1 | 14.1%
16 | Cc1ccc(-c2nnc(SCC(=O)Nc3sc(C)c(C)c3C#N)n2C)cc1 | -54.1%
17 | O=C(Cc1ccc(Br)cc1)N1CCOCC1 | 13.6%
18 | CCOC(=O)c1cnn(-c2cc(C)c3ccccc3n2)c1N | -1.77%
19 | O=[N+]([O-])c1cccc(/C=N/Nc2ncc(Br)cn2)c1 | 19.6%
20 | CCCc1nc(SCC(=O)Nc2cc(C)on2)c2c(=O)n(C)c(=O)n(C)c2n1 | -2.26%
21 | CCNc1oc(-c2cccc3ccccc23)nc1C#N | 15.7%
22 | Cc1ccc2oc(C(=O)N(Cc3ccc(N(C)C)cc3)CC3CCCO3)c(C)c2c1 (stereo not drawn) | -14.8%
23 | COc1ccc(N(CC(=O)NCc2ccccc2)S(=O)(=O)c2c(C)n[nH]c2C)cc1 | -35.6%
24 | COC(=O)C1CCN(C(=O)COC(=O)Cc2c[nH]c3ccccc23)CC1 | 3.1%

Row | Structure (SMILES) | hERG current change (%, negative = inhibition) at 10uM
25 | O=C(CCNC(=O)c1ccco1)NCCc1ccc(Cl)cc1 | -1.83%
26 | COc1ccc(C(c2nnnn2Cc2ccccc2)N2CCN(C(=O)c3ccco3)CC2)cc1OC.Cl (stereo not drawn) | -19.9%
27 | Cc1nc2nc(C)c(CCC(=O)N3CCc4ccccc43)c(C)n2n1 | -63.5%
28 | COc1cccc(OCC(O)CN2CCN(CCN3C(=O)c4cccc5cccc(c45)C3=O)CC2)c1.Cl (stereo not drawn) | -59.2%
29 | COc1ccc(OC)c(S(=O)(=O)N2CCN(Cc3ccccc3)CC2)c1 | 2.05%
30 | O=S(=O)(c1cccs1)N1CCN(Cc2ccccc2)CC1 | -14%
31 | CCN1CCN(C(=O)c2ccc(CSc3ccc(C)cc3)cc2)CC1 | -63.6%
32 | O=C(O)C1C(=O)NCC1c1ccccc1 (stereo not drawn) | 10.6%
33 | COC(=O)C1=C(N)Oc2cc(C)n(CCCn3ccnc3)c(=O)c2C1c1cccc(Cl)c1 (stereo not drawn) | -69.7%
34 | Cc1cccc(-n2cc(CN3CCN(Cc4nccn4C)CC3)c(-c3cccc(F)c3)n2)c1 | 2.98%
35 | CC1CN(C(=O)c2ccc(-c3cccc(C(F)(F)F)c3)o2)CC(C)O1 (stereo not drawn) | -43.7%
36 | CC(C)(C)C(=O)c1cn(Cc2ccccc2)c2ccccc12 | -4.12%
37 | CCOC(=O)CC(N)c1cccc([N+](=O)[O-])c1.Cl (stereo not drawn) | 2.9%
38 | COC(=O)c1scc(C)c1-n1ccc(C(=O)C(=O)N(C)C)c1 | 5.31%
39 | CC(C)c1cccc(C(C)C)c1NC(=O)COC(=O)[C@H](C)NC(N)=O | 16.8%
40 | Clc1ccc(C2=C3CCCCn4c(-c5ccccc5)c[n+](c43)C2)cc1.[Br-] | -82.1%
41 | O=C(CSc1nncc2ccccc12)Nc1ccc(C(=O)O)cc1 | 10.6%
42 | Cc1cccc(C)c1OCc1cc(C(=O)N2CCN3CCCC3C2)no1 (stereo not drawn) | -19.5%
43 | O=C(NNC(=S)NC(=O)c1cccs1)c1ccc(NC(=O)c2ccccc2)cc1 | 13.7%
44 | CS(=O)(=O)Nc1ccc(C(=O)Nc2ccc(S(=O)(=O)N3CCCCC3)cc2)cc1 | -13.8%
45 | COc1ccccc1CC(=O)N1CCN(c2cccc(C(F)(F)F)c2)CC1 | -9.71%
46 | COc1ccccc1C(=O)NCCC(=O)N(Cc1ccco1)Cc1cccs1 | -21.3%
47 | O=C(Nc1ccc(F)c(Cl)c1)NC1CC1 | 13.7%
48 | CS(=O)(=O)N(CC(=O)Nc1ccc(S(=O)(=O)N2CCOCC2)cc1)c1cccc(F)c1 | -9.72%

Row | Structure (SMILES) | hERG current change (%, negative = inhibition) at 10uM
49 | CCOc1ccc(NC(=S)N2CCN(S(=O)(=O)c3ccccc3)CC2)cc1 | -31.6%
50 | Cc1c(NC(=O)CSc2nnc3c4ccccc4n(CCc4ccccc4)c3n2)c(=O)n(-c2ccccc2)n1C | -27.2%
51 | CN(CCc1ccccn1)C(=S)Nc1ccc(Cl)c(Cl)c1 | -3.59%
52 | COc1ccccc1CNC(=O)c1ccccc1C(=O)NC(CC(C)C)C(=O)NCc1ccccc1OC (stereo not drawn) | 10.6%
53 | COC(=O)c1ccc(CN2CCCC(C(=O)Nc3cccc(-n4cccn4)c3)C2)cc1 (stereo not drawn) | -27.4%
54 | CCOC(=O)C1CCN(Cc2ccc(Cl)c(Cl)c2)CC1 | -5.6%
55 | CN(C)c1ccc(/C=N/n2c(C3CCCCC3)n[nH]c2=S)cc1 | 20%
56 | COc1ccc2cc3cc(C(=O)NCCN4CCc5ccccc5C4)sc3nc2c1 | -32.9%
57 | O=C(CNCc1ccccn1)Nc1cc(S(=O)(=O)N2CCCCC2)ccc1Cl | -19%
58 | Cc1c(CCOC(=O)CC23CC4CC(CC(C4)C2)C3)sc[n+]1Cc1ccccc1.[Cl-] | -42.1%
59 | CC(C)CN1CCN(Cc2cc(F)ccc2-n2cccn2)CC1CCO (stereo not drawn) | -6.87%
60 | O=C(OCC1OC(n2ccc(=O)[nH]c2=O)C(Cl)C1O)c1ccccc1 (stereo not drawn) | -9.37%
61 | C/C(=N\NC(=O)CN1CCN(c2ccc(F)cc2)CC1)c1ccco1 | -30.3%
62 | C=CCn1c(=O)c2ccccc2n2c(SCC(=O)Nc3sc(C(=O)N(CC)CC)c(C)c3C(=O)OCC)nnc12 | -52.3%
63 | O=C(NCc1ccccn1)c1cc(-c2ccccc2)nc2ccccc12 | -25.2%
64 | COc1cc(Cl)c(C)cc1NC(=O)CSc1ccccc1 | 5.58%
65 | FC(F)(F)c1ccccc1CNCc1ccncc1 | 4.43%
66 | CC(C)(C)CN1CCNC(=O)C1CC(=O)NCCN1CCCc2ccccc21 (stereo not drawn) | 0.68%
67 | O=C(Nc1ccc(Cl)cc1F)c1cccc2ccccc12 | 12.2%
68 | Cc1ccccc1NC(=O)CSc1nnc2ccc(-c3cccnc3)nn12 | -33%
69 | CCOc1ccc(S(=O)(=O)N2CCC(C(=O)NCCc3ccccc3)CC2)cc1 | 29.1%
70 | O=C(OCc1nc2ccsc2c(=O)[nH]1)c1ccc(Cl)s1 | -5.59%
71 | CCC(C)(C)C1CCc2c(sc(NC(=O)c3ccoc3C)c2C(N)=O)C1 (stereo not drawn) | 17.8%
72 | Cn1cc([N+](=O)[O-])c(C(=O)N/N=C/c2cc3c(cc2Br)OCO3)n1 | 3.63%

Row | Structure (SMILES) | hERG current change (%, negative = inhibition) at 10uM
73 | O=C(C1CCC(=O)N(C2CC2)C1)N1CCC(Oc2ccccc2F)CC1 (stereo not drawn) | 2.26%
74 | CCC(C)NC(=O)c1ccc(CSCc2ccc(Cl)cc2)o1 (stereo not drawn) | -38.9%
75 | N=c1c2c3c(sc2ncn1Cc1ccccc1)CCCC3 | -49.7%
76 | CCOc1ccc(CN2CCN(Cc3[nH]c4ccc(OC)cc4c3C)CC2CCO)cc1 (stereo not drawn) | -77.9%
77 | O=C(NCCc1csc(-c2cccnc2)n1)c1ccc(Br)o1 | -10.9%
78 | CCc1ccc2oc(=O)cc(CN3CCN(Cc4ccccc4)CC3)c2c1 | -46.3%
79 | CCS(=O)(=O)Nc1ccc(C2=NN(S(=O)(=O)CC)C(c3cccs3)C2)cc1 (stereo not drawn) | -9.32%
80 | COc1cc(CNCCc2ccccc2)ccc1OCc1ccc(Cl)nc1.Cl | -39.5%
81 | CC(C)CN1CCC(=O)N([C@H](COc2ccccc2)Cc2ccccc2)CC1 | -71.7%
82 | O=C(Cc1c(F)cccc1Cl)Nc1cc(S(=O)(=O)N2CCCCC2)ccc1N1CCOCC1 | -52.2%
83 | COc1ccc(CN2CCN(Cc3cc4ccccc4o3)CC2CCO)c(F)c1 (stereo not drawn) | -60.9%
84 | COCCNc1nc(SCC(=O)N2CCN(c3ccccc3OC)CC2)nc2ccccc12 | -88.6%
85 | O=S1(=O)NC(=NCc2ccco2)c2ccccc21 | 2.66%
86 | O=C(Nc1cc(C(F)(F)F)ccc1-n1cnc2ccccc21)c1ccccc1 | -32%
87 | Cc1cccc(Nc2ncnc3onc(-c4ccc(F)cc4)c23)c1C | -4.56%
88 | CCOC(=O)c1ccc(NC(=O)CSc2nc(=O)n(CCN3CCOCC3)c3c2CCC3)cc1 | -32%
89 | CSc1ccc(CNC2CN3CCC2CC3)cc1.Cl (stereo not drawn) | -10.7%
90 | Cc1ccc(CNC(=S)NC2CCC(C(C)(C)C)CC2)cc1 (stereo not drawn) | 10.8%
91 | CC(C)C(=O)N1CCN(c2ccccc2NC(=S)NC(=O)c2cccs2)CC1 | -2.66%
92 | CCc1cc(=O)oc2cc(C)cc(OCC(=O)NCc3cccnc3)c12 | -31.5%
93 | Cc1cc(Cl)ccc1OCC(=O)N1C(C)CCCC1C (stereo not drawn) | -6.46%
